Laboratory results: PubChem BioAssay (NCATS)
Records with an inconclusive call do not appear. Active and inactive are the calls of the source. Unless noted, the call rests on the fitted dose curve; in most records, active means well fitted curve in the direction sought with a large enough effect; inconclusive means small, poorly fitted or top-dose-only effect, or another doubt; inactive means no such curve, though single readings can be large; an effect the other way counts as inactive or inconclusive.

What was measured:
[1] = target: Voltage-gated inwardly rectifying potassium channel KCNH2 (Homo sapiens) (UniProt Q12809); assay: qHTS Assay for Small Molecule Inhibitors of the Human hERG Channel Activity (AID 588834);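 further: lower thallium flux fluorescence means stronger hERG block; nearly all actives have a fitted effect of over 50% in size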; further: potency means the concentration at half of the fitted maximal effect
Procedure, shortened: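 hERG-BacMam U2OS, 2000 cells/well; 0.7X FluxOR loading 1 hr RT dark; cpd ~10 min 37 °C; stim buffer; FDSS fluorescence 2 min @ 1 s; AC50 Hill fit.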

[2] = target: Luciferin 4-monooxygenase (Photinus pyralis) (UniProt P08659); assay: Biochemical firefly luciferase enzyme assay for NPC (AID 624030); further: nearly all actives have a fitted effect of over 70% in size; further: potency means the concentration at half of the fitted maximal effect
Procedure, shortened: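 Direct inhibition of firefly luciferase enzyme (10 nM final, 50 mM Tris Acetate) assessed by luminescence within 5 minutes. Percent activity scaled between DMSO and PTC124 positive control, with concentration-effect curves classified by fit quality and response.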

[3] = S16 Schwann cell viability assay (CellTiter-Glo assay) (AID 624031);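 further: cellular ATP luminescence as a viability measure; series mostly up to about 58 µM; nearly all actives have a fitted effect of over 70% in size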
Procedure, shortened: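 This viability control uses native rat S16 Schwann cells grown in DMEM plus 10% FBS. After a 24 h compound treatment at 37 °C, CellTiter-Glo luminescence reports ATP content, scaled against DMSO-treated and cell-free wells.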

[4] = S16 Schwann cell PMP22 intronic element firefly luciferase assay (AID 624032); further: nearly all actives have a fitted effect of over 30% in size; further: potency means the concentration at half of the fitted maximal effect
Procedure, shortened: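 Luciferase reporter of PMP22 intronic-element expression in stably transfected S16 rat Schwann cells, read by ONE-Glo luminescence after 24 h compound exposure at 37 C. Activity scaled between DMSO (0%) and positive-control PTC124; concentration-effect curves quality-classified.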

[5] = target: Glutaminase kidney isoform, mitochondrial (Homo sapiens) (UniProt O94925); assay: qHTS for Inhibitors of Glutaminase (GLS): LOPAC Validation (AID 624146);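 further: glutamate product detected by oxidase and peroxidase coupled Amplex red fluorescence gain; series mostly up to about 46 µM; nearly all actives have a fitted effect of over 60% in size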
Procedure, shortened: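 Compounds were pin-transferred onto hKGA, after which L-glutamine (1 mM solution) and a detection mix of glutamate oxidase, HRP and Amplex Red were added. Initial and 30 min RT fluorescence reads were collected.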

[6] = qHTS of Trypanosoma Brucei Inhibitors: LOPAC Validation (AID 624147)
Procedure, shortened: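 Screened from lowest to highest concentration, compounds were pinned into TbPYK/substrate mixtures, and ADP (130 uM final) was added. Plates sat at room temperature for 45 min prior to Kinase-Glo Plus detection by luminescence.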

[7] = qHTS of Nrf2 Activators: LOPAC Validation (AID 624149)
Procedure, shortened: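 AREc32 cells carrying an ARE-driven firefly luciferase were grown overnight in OPTI-MEM with 5% FBS, then exposed to compounds for 24 hr at 37 deg C. Luciferase signal was read after 30 min with Steady-Glo at RT.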

[8] = HTS Assay for Allosteric Antagonists of the Human D2 Dopamine Receptor: Hit Validation in HTRF (AID 624455);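 further: stable D1 dopamine receptor cell line scored for blocking the D1 response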
Procedure, shortened: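 Hits were examined in an HTRF assay using cells stably expressing the D1 dopamine receptor, scoring inhibition of the D1-mediated response. The preceding primary screen tracked calcium flux after an EC80 dopamine addition in force-coupled, inducible Hek293 Trex D2 cells.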

[9] = S16 Schwann cell PMP22 intronic element beta-lactamase assay (AID 624044; calls by dose curve; further: nearly all actives have a fitted effect of over 15% in size)
Procedure, shortened: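 Rat S16 Schwann cells with beta-Lac driven by a PMP22 intronic element, compound-treated 24 h at 37 °C. LiveBLAzer FRET B/G read: 460 nm normalized to potassium clavulanate vs DMSO; 535 nm FRET as viability; concentration-effect curves classified.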

Measured: Potency

Sequence of Voltage-gated inwardly rectifying potassium channel KCNH2 (Homo sapiens) (Q12809 whole entry, looked up): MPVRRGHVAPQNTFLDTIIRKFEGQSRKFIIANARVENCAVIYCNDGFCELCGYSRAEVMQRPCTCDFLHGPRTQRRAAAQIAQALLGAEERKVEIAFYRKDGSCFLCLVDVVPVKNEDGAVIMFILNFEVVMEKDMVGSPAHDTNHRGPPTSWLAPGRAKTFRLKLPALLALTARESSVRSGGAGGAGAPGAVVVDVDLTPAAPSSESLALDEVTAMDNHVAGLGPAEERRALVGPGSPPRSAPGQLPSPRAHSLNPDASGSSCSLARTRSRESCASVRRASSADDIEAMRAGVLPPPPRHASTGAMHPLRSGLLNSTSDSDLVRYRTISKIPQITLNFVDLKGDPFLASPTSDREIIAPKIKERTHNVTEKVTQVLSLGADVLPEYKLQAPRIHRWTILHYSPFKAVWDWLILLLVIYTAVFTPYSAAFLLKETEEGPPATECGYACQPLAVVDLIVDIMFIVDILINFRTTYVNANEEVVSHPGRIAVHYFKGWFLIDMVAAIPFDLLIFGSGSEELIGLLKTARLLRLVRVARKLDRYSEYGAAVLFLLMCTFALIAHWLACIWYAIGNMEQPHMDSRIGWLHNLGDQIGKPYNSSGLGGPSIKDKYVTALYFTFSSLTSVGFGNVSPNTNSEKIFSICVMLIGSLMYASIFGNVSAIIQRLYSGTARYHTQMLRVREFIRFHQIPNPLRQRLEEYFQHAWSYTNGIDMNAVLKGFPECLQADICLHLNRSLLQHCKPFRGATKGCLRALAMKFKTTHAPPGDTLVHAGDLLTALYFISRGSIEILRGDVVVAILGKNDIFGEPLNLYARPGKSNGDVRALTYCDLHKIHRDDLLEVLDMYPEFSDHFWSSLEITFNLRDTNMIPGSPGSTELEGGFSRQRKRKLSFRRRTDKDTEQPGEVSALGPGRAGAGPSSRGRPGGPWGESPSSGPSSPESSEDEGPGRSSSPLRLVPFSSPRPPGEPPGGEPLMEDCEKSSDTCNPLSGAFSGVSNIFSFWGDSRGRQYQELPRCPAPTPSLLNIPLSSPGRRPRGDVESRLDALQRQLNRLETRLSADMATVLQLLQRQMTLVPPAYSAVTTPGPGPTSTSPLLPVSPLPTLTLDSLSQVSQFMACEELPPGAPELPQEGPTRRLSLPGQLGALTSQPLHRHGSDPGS
Sequence of Luciferin 4-monooxygenase (Photinus pyralis) (P08659 whole entry, looked up): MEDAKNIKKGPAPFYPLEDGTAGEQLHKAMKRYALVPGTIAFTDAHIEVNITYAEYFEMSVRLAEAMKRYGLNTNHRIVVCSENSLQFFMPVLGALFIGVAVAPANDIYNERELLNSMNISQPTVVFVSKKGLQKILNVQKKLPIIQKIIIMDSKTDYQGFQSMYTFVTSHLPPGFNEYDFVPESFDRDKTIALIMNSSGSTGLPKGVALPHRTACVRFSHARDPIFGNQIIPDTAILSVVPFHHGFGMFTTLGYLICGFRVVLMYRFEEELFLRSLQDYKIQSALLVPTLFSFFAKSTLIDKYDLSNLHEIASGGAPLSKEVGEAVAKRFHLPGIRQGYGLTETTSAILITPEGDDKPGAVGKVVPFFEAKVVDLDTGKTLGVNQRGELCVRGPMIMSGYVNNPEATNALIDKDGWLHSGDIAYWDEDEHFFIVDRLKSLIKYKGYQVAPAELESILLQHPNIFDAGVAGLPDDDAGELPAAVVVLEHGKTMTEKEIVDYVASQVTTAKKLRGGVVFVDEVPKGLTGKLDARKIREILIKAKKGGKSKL
Sequence of Glutaminase kidney isoform, mitochondrial (Homo sapiens) (O94925 whole entry, looked up, canonical isoform): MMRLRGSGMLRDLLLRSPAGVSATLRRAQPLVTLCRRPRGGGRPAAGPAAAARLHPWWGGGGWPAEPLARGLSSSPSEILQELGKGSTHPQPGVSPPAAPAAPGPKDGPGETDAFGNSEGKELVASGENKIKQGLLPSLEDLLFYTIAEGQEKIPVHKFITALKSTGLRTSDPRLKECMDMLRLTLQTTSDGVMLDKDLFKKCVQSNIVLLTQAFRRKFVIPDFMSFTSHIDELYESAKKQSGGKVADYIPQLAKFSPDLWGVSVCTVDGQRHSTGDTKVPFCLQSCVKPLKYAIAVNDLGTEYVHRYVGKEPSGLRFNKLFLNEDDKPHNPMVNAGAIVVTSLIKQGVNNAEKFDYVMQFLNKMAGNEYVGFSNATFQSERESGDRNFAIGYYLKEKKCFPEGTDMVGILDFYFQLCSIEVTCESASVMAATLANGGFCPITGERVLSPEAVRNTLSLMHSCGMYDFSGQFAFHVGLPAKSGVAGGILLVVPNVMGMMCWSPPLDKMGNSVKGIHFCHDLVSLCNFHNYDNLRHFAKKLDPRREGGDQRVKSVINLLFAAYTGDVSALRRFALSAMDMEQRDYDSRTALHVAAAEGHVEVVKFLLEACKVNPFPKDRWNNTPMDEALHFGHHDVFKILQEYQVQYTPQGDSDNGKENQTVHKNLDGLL

O=c1[nH]oc2c1CCNC2
not listed: [9]
inactive: all other assays above

O=C1CN=C(c2ccccc2)c2cc([N+](=O)[O-])ccc2N1
inactive: [1] | [2] | [3] | [4] | [9]

Cc1nnc2n1-c1ccc(Cl)cc1C(c1ccccc1)=NC2
inactive: [1] | [2] | [3] | [4] | [9]

COc1cccc([C@@]2(O)CCCC[C@@H]2CN(C)C)c1
inactive: [1] | [2] | [3] | [4] | [9]

CC(C)(C)NCC(O)c1cc(Cl)c(N)c(C(F)(F)F)c1 (configuration not stated)
inactive: [1] | [2] | [3] | [4]

CN=C1CN(O)C(c2ccccc2)=c2cc(Cl)ccc2=N1
inactive: [1]

NC(=O)CS(=O)C(c1ccccc1)c1ccccc1 (configuration not stated)
inactive: [1] | [2] | [3] | [4]

CCCCCN(C)CCC(O)(P(=O)(O)O)P(=O)(O)O
inactive: [1]

CCC1(CC)C(=O)C=CNC1=O
inactive: [1] | [2] | [3] | [4]

CC(C)=CC1C(C(=O)OCN2C(=O)C3=C(CCCC3)C2=O)C1(C)C (configuration not stated)
inactive: [2] | [3] | [9]
active: [1] 20 µM

NNc1ccccc1
inactive: [1] | [2] | [3] | [4]

COP(=S)(OC)Oc1ccc(S(=O)(=O)N(C)C)cc1
inactive: [1] | [2] | [3] | [4] | [9]

CCCCCCCCCC(=O)O[C@H]1CC[C@H]2[C@@H]3CCC4=CC(=O)CC[C@@H]4[C@H]3CC[C@]12C
inactive: [1] | [2] | [3] | [4] | [9]

C=C(C)[C@H]1CN[C@H](C(=O)O)[C@H]1CC(=O)O
not listed: [9]
inactive: all other assays above

COc1ccc2c(c1)C13CCCC[C@@H]1C(C2)N(C)CC3 (some centres not stated)
inactive: [1] | [2] | [3] | [4] | [9]

CN1CCC(O)(c2ccc(F)cc2)C(C(=O)c2ccc(F)cc2)C1 (configuration not stated)
inactive: [2] | [4] | [9]
active: [1] 14.1 µM

CCCCCCC(=O)CCCCCC/C=C/C[C@@H](O)[C@H](O)[C@@](N)(CO)C(=O)O
inactive: [1] | [2] | [3]

CNC(C)(C)Cc1ccccc1
inactive: [1] | [2] | [3] | [4]

CC(C)C[C@H](CN)CC(=O)O
inactive: [1]

CN1C(=O)CC(=O)N(c2ccccc2)c2cc(Cl)ccc21
inactive: [1] | [2] | [3] | [4]

C[C@](O)(CS(=O)(=O)c1ccc(F)cc1)C(=O)Nc1ccc(C#N)c(C(F)(F)F)c1
active: [4] 16.1 µM
inactive: [1] | [2]

O=C1OC(c2ccc(O)c(S(=O)(=O)O)c2)(c2ccc(O)c(S(=O)(=O)O)c2)c2c(Br)c(Br)c(Br)c(Br)c21
inactive: [1] | [3] | [4] | [9]
active: [2] 28.7 µM
